# TDP43 rescue – rescues yeast growth from TDP-43 toxicity; TDP-43 expressing yeast growth rescue, BacTiter-Glo, 24 h; Potency, µM (series often up to 46.1 µM), without a hit: top-dose growth rescue (activation), usual class: activators; 1.8% of 410,000 active; further: % of control where 0% means no effect; nearly all actives have a fitted effect of over 50% in size
#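 Growth rescue of TDP-43-toxic yeast measured as ATP luminescence (BacTiter-Glo). Cells grown to mid-log in raffinose, induced in galactose at OD600=0.02, exposed to compound 24 hr at 30 deg C.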
# aSyn rescue – rescues yeast growth from alpha-synuclein toxicity. Yeast expressing alpha-synuclein, growth rescue, BacTiter-Glo, 24 h. Potency, µM (doses to about 46.1 µM), for the others: at the top dose growth rescue (activation), most hits filed as activators. 0.14% of 370,000 active. AID 652106; further: % of control where 0% means no effect; nearly all actives have a fitted effect of over 65% in size
#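 Galactose-induced alpha-syn yeast (OD600=0.02, raffinose-pregrown) + pinned cpd, 24 hr, 30 deg C; growth by BacTiter-Glo luminescence. Growth restoration scores as activation.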
# FUS suppressor – suppressors of FUS proteinopathy in yeast; S. cerevisiae FUS-expressing, growth rescue, OD600, 24 h; Potency, µM (titrated, usually from 76.6 µM), most hits filed as activators; 0.24% of 390,000 active; AID 1347120;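 further: plate controls were DMSO vehicle for no effect and reference control for full effect; nearly all actives have a fitted effect of over 55% in size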
#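 Yeast expressing FUS under galactose induction, OD 0.005 in 2% galactose medium; compounds in a dilution series, 24 h at 30C. Growth rescue by absorbance at 600 nm; CP55940 positive control, DMSO negative.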
# Mito fusion yeast – blocks mitochondrial division or promotes mitochondrial fusion; AID 485298; S. cerevisiae fusion-defective mutant growth rescue, CellTiterGlo 48 h; Potency, µM (highest dose often 46.1 µM), without a hit: at the highest dose growth rescue (activation), usual class: activators; 0.23% of 320,000 active; further: % of control where 0% means no effect; nearly all actives have a fitted effect of over 45% in size
#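 Yeast fusion mutant, YPEG (non-fermentable carbon), compound, 48 h at 37C non-permissive; CellTiterGlo added, 10 min RT, luminescence read. Rescued growth = division inhibition.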
# Abeta rescue – restores growth of yeast expressing A-beta42 peptide; Potency, µM (series often up to 46.1 µM), most hits filed as activators; 0.063% of 410,000 active; yeast expressing A-beta42, growth rescue, OD600, 48 h; response scale: 0% DMSO, 100% iron-clioquinol control; further: nearly all actives have a fitted effect of over 55% in size
#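 Yeast growth medium received pinned compounds, then yeast cells expressing toxic A-beta were added; plates incubated at 30 C for 48 hr. Growth read as absorbance at 600 nm, normalized to DMSO and equimolar FeCl3 plus clioquinol controls.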
# Starred values were filed as active, the others as inactive; i = inactive; ? = inconclusive; · = no result shown; ! = repeats disagree; [ ] = another dose, or the depositor's remark. A selection: hits, their analogues and other compounds. The true share with any hit is near 2.2%. The call rests on the fitted dose curve; in most records, active means well fitted curve in the direction sought with a large enough effect; inconclusive means small, poorly fitted or top-dose-only effect, or another doubt; inactive means no such curve, though single readings can be large; an effect the other way counts as inactive or inconclusive. Potency means the concentration at half of the fitted maximal effect.
SMILES,TDP43 rescue,aSyn rescue,FUS suppressor,Mito fusion yeast,Abeta rescue
CCc1cccc(NC(=O)Cn2nc(C)c3sc4ccccc4c3c2=O)c1,-4%,·,i,·,i
O=C(Oc1ccc(C(=S)N2CCOCC2)cc1)c1cc([N+](=O)[O-])cc([N+](=O)[O-])c1,-9%,2%,i,1%,i
CC(=C1SC(=S)NC1=O)c1ccccc1,13µM*,-12%,·,·,i
COC(=O)c1cc2oc(C)cc2n1CC(=O)Nc1ccc(OC)c(OC)c1,5%,·,i,·,i
COc1ccc(-c2cnc(C)o2)cc1S(=O)(=O)Nc1ccc(OC(F)(F)F)cc1,22µM*,·,i,·,i
O=C(O)c1ccc(S(=O)(=O)NCc2ccc3c(c2)OCO3)cc1,-4%,-3%,i,-7%,i
COc1ccc(-c2cnc(C)o2)cc1S(=O)(=O)Nc1c(C)cc(C)cc1C,25µM*,·,i,·,i
C/C(N)=C(/C#N)C(=O)CSc1nc2ccccc2c(=O)n1Cc1ccc(C)cc1,3%[9.22 µM],0%,i,-17%,i
CC(=O)Nc1ccc(NC(=O)C2(C)Cc3c(-c4ccc(NC(C)=O)cc4)ccnc3O2)cc1 (stereo not given),0%,2%,i,·,i
COc1ccc(-c2nc(C)c(CCNC(=O)c3ccccc3Br)s2)cc1OC,11µM*,·,i,·,i
Cc1cccc(Nc2ncc(NC(=O)c3cccc(F)c3)c(Nc3cccc(C)c3)n2)c1,21%,·,i,·,i
CC(C)NC(=O)NC(=O)COC(=O)C1CCCN1C(=O)c1cccs1 (stereo not given),-7%,-3%,i,-4%,i
COc1ccc2c(c1)c(=O)oc1cc(OCC(=O)NC3CCCCC3)ccc12,16µM*,0%,i,-22%,?
Cc1cc(C)c(C(CC(=O)c2cccs2)C(C#N)C#N)c(C)c1 (stereo not given),13µM*,1%,i,28%,i
O=C(O)C1CCN(c2c([N+](=O)[O-])cc(C(F)(F)F)cc2[N+](=O)[O-])CC1,20µM*,3%,i,0%,i
COc1cccc(/C=N/NC(=O)C(=O)Nc2ccccc2OC(F)(F)C(F)F)c1O,-2%,22µM*,i,6%,i
CC(=O)/C(CN1CCCCC1)=N\O,-11%,4%,i,1%,i
COc1ccccc1CNc1ncnc2c1cnn2-c1ccc(C)cc1,35µM*,·,i,·,i
O=C(O)c1cc2ccccc2c2c1C(=O)c1ccccc1-2,-8%,2.8µM*,i,·,?
c1ccc(-c2onc3cc4c(cc23)OCCO4)cc1,35µM*,-1%,i,1%,i
Cc1ccccc1NCc1cccn1-c1nnc(N2CCOCC2)s1,-2%,13µM*,i,·,i
O=C(Nc1c(F)cc(F)cc1Br)c1cc(-c2ccc(O)cc2)on1,11µM*,-20%,i,?,i
COc1ccc(-n2nc(C(=O)NCC(=O)NCC3COc4ccccc4O3)c3ccccc3c2=O)c(OC)c1 (stereo not given),-8%,5%,i,-2%,i
CC(C)c1ccc(S(=O)(=O)N2CCC(n3c(C(F)(F)F)nc4cccnc43)CC2)cc1,8%,·,i,·,i
Cc1ccc(C(=O)NCC(c2cccnc2)N2CCc3ccccc3C2)cc1C (stereo not given),15%,·,i,·,i
O=C(/C=C/c1ccc([N+](=O)[O-])cc1)NCCSc1ccccc1,19%,1%,i,4%,i
CC1=C(C(=O)NCc2ccc(Cl)cc2)C2(CCCCCC2)OC1=O,14%,·,i,·,i
CSc1ncccc1C(=O)OCC(=O)NCCCc1ccccc1,18µM*,1%,i,·,i

# Screening data deposited in PubChem by National Center for Advancing Translational Sciences (NCATS).
